Our source for the growth values is PubChem BioAssay (NCI).

Molecules are shown by their SMILES. About 83,000 compounds went through this panel and 20% of them were active in at least one assay; those are over-represented in the sample as a whole.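 Activity criterion: percent growth below 10, measured after cells in 96-well plates were exposed to a single compound concentration for 48 hours.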 Values without a mark were called inactive. Calls of active or inactive are those of the source.

Some test systems named below: SR leukemia; RPMI-8226 leukemia; OVCAR-8 ovarian; OVCAR-5 ovarian; OVCAR-4 ovarian; SK-OV-3 ovarian; IGROV1 ovarian; OVCAR-3 ovarian; HS 578T breast; NCI/ADR-RES ovarian.
Common to all, as to test: NCI-60 one-dose screen, 48 h (100 = growth as untreated, 0 = no growth, -100 = all killed)
Holding throughout (conditions): 10 µM unless noted

Turning to `COc1cc(NC(=O)SC2=NCCS2)cc(OC)c1`, the growth with SR leukemia was 93.9%; in the test on RPMI-8226 leukemia, 63.2%; in the test on OVCAR-8 ovarian it was 98.7%; with OVCAR-5 ovarian, 97.7%; in the test on OVCAR-4 ovarian it was 98%; with SK-OV-3 ovarian, 98%. Further, the growth in the test on IGROV1 ovarian was 139%; in the test with OVCAR-3 ovarian, 113%; with HS 578T breast, 99.7%; in the test with NCI/ADR-RES ovarian, 99%.

As for `C=C[C@@H]1C[C@H](O)Cc2cc(F)ccc2N1`, the growth in the test with SR leukemia was 73.6%; in the test with RPMI-8226 leukemia it was 73.2%; with OVCAR-8 ovarian, 102%; in the test on OVCAR-5 ovarian, 95.7%; with OVCAR-4 ovarian, 101%; in the test with SK-OV-3 ovarian, 104%. Besides, the growth in the test on IGROV1 ovarian is 131%; with OVCAR-3 ovarian it was 102%; in the test on HS 578T breast, 90.6%; with NCI/ADR-RES ovarian, 105%.

Regarding `Cc1cc(N/N=C/c2nc(-c3ccccc3)oc2C)c2cc(Cl)ccc2n1`, the growth is -13.7% (active) in the test with SR leukemia; -39.4% (active) with RPMI-8226 leukemia; -41.7% (active) with OVCAR-8 ovarian; -88.5% (active) with OVCAR-5 ovarian; -89.6% (active) in the test on OVCAR-4 ovarian; 76.4% in the test on SK-OV-3 ovarian. The growth is -83.7% (active) in the test on IGROV1 ovarian, -92.5% (active) in the test with OVCAR-3 ovarian, -48.9% (active) in the test on HS 578T breast and -62.5% (active) with NCI/ADR-RES ovarian.

As to `COc1ccc(C2NN=C3c4ccccc4CCC32)cc1` (stereo not given), the growth in the test with SR leukemia is 3.17% (active); with RPMI-8226 leukemia, 21.7%; with OVCAR-8 ovarian it was 80.4%; in the test on OVCAR-5 ovarian, 90.5%; in the test on OVCAR-4 ovarian it was 71.4%; in the test with SK-OV-3 ovarian, 77%. Further, the growth was 16.8% in the test with IGROV1 ovarian, 37.6% in the test on OVCAR-3 ovarian, 62.3% in the test on HS 578T breast and 29.9% in the test on NCI/ADR-RES ovarian.

Consider `COc1ccc(C2CC(c3ccc(OC)cc3OC)=NN2c2ccc(S(N)(=O)=O)cc2)cc1` (stereo not given), for which the growth is 70.2% in the test on SR leukemia; 2.07% (active) with RPMI-8226 leukemia; 77% with OVCAR-8 ovarian; 99.4% in the test on OVCAR-5 ovarian; 80.2% with OVCAR-4 ovarian; 105% in the test with SK-OV-3 ovarian. Besides, the growth in the test on IGROV1 ovarian was 82.5%; in the test on OVCAR-3 ovarian, 119%; in the test with HS 578T breast, 103%; with NCI/ADR-RES ovarian it was 89.4%.

Regarding `CCOC(=O)c1c(/N=C2\SC(=O)/C(=C\C(=O)OC)N2NC)sc2c1CCN(C(=O)OCC)C2`, the growth was 103% in the test on SR leukemia; 95.3% with RPMI-8226 leukemia; 103% in the test with OVCAR-8 ovarian; 102% in the test with OVCAR-5 ovarian; 99.1% in the test on OVCAR-4 ovarian; 109% in the test with SK-OV-3 ovarian. For the same compound, the growth in the test on IGROV1 ovarian is 102%; with OVCAR-3 ovarian it was 106%; with HS 578T breast, 103%; with NCI/ADR-RES ovarian, 103%.

In the case of `C/C(=C\c1ccc(OCC(=O)O)c(Cl)c1Cl)[N+](=O)[O-]`, the growth in the test with SR leukemia is 72.1%; in the test with RPMI-8226 leukemia it was 99.7%; in the test on OVCAR-8 ovarian, 93.7%; in the test on OVCAR-5 ovarian, 113%; in the test with OVCAR-4 ovarian, 114%; in the test with SK-OV-3 ovarian it was 94%. Moreover, the growth is 133% in the test with IGROV1 ovarian, 99.9% with OVCAR-3 ovarian, 107% in the test with HS 578T breast and 102% in the test with NCI/ADR-RES ovarian.

Take `CCOC(=O)/C(C#N)=C1/C(=O)Nc2ccccc21`: the growth is 149% in the test on SR leukemia; 111% in the test with RPMI-8226 leukemia; 108% in the test with OVCAR-8 ovarian; 104% in the test with OVCAR-5 ovarian; 114% in the test with OVCAR-4 ovarian; 117% in the test on SK-OV-3 ovarian. Moreover, the growth with IGROV1 ovarian is 109%; with OVCAR-3 ovarian it was 134%; in the test on HS 578T breast, 121%; with NCI/ADR-RES ovarian it was 112%.

Turning to `O=c1ccn(-c2ncnc3nc[nH]c23)cc1`, the growth in the test on SR leukemia was 86.2%; with RPMI-8226 leukemia it was 76.4%; in the test with OVCAR-8 ovarian, 101%; in the test with OVCAR-5 ovarian it was 93.8%; in the test on OVCAR-4 ovarian it was 93.3%; with SK-OV-3 ovarian it was 84.8%. For the same compound, the growth in the test with IGROV1 ovarian is 88%; with OVCAR-3 ovarian, 88.3%; in the test with HS 578T breast it was 81.7%; with NCI/ADR-RES ovarian, 97.6%.

As for `COc1cccc(/C=C/C(=O)Nc2cc(OC)c3c(c2)OCO3)c1`, the growth in the test with SR leukemia was 81.5%; in the test on RPMI-8226 leukemia it was 57.1%; in the test with OVCAR-8 ovarian it was 105%; with OVCAR-5 ovarian it was 89.1%; in the test with OVCAR-4 ovarian, 96.4%; in the test with SK-OV-3 ovarian, 104%. Moreover, the growth was 108% with IGROV1 ovarian, 110% in the test with OVCAR-3 ovarian, 98.8% with HS 578T breast and 93.2% with NCI/ADR-RES ovarian.

Turning to `O=C(NNC(=O)N1c2ccccc2C=Cc2ccccc21)c1ccccc1`, the growth with SR leukemia was 96.6%; in the test on RPMI-8226 leukemia, 104%; with OVCAR-8 ovarian, 105%; in the test with OVCAR-5 ovarian, 103%; in the test on OVCAR-4 ovarian, 103%; in the test on SK-OV-3 ovarian, 112%. Besides, the growth with IGROV1 ovarian was 110%; with OVCAR-3 ovarian, 113%; in the test on HS 578T breast, 109%; with NCI/ADR-RES ovarian, 99.8%.

Turning to `FC(F)(F)c1cccc(-c2cn3c(ccc4ccccc43)n2)c1`, the growth with SR leukemia is 95.1%; in the test on RPMI-8226 leukemia, 94.4%; with OVCAR-8 ovarian, 94.8%; in the test on OVCAR-5 ovarian, 102%; in the test on OVCAR-4 ovarian, 97.7%; in the test on SK-OV-3 ovarian it was 85.7%. Moreover, the growth in the test on IGROV1 ovarian is 81.5%; in the test with OVCAR-3 ovarian it was 97.2%; in the test with HS 578T breast, 104%; in the test with NCI/ADR-RES ovarian, 92.6%.

Take `COc1ccc(/C=C2\N=C(c3ccccc3)N(C(=O)c3ccccc3O)NC2=O)cc1`: the growth was 64% in the test on SR leukemia; 46.2% in the test on RPMI-8226 leukemia; 109% in the test with OVCAR-8 ovarian; 98.5% in the test on OVCAR-5 ovarian; 105% in the test with OVCAR-4 ovarian; 100% in the test with SK-OV-3 ovarian. Moreover, the growth is 98.2% in the test on IGROV1 ovarian, 118% in the test with OVCAR-3 ovarian, 93.8% with HS 578T breast and 93.1% with NCI/ADR-RES ovarian.

Turning to `COc1ccc2[nH]c(=O)c(/C=N/Nc3nc(-c4ccccc4)cs3)c(O)c2c1`, the growth in the test with SR leukemia was 56.2%; in the test on RPMI-8226 leukemia it was 70.6%; in the test with OVCAR-8 ovarian, 55.1%; in the test on OVCAR-5 ovarian, 85.6%; in the test on OVCAR-4 ovarian, 47.9%; with SK-OV-3 ovarian, 76.8%. Further, the growth in the test with IGROV1 ovarian was 70.3%; with OVCAR-3 ovarian, 24.2%; in the test with HS 578T breast it was 112%; in the test on NCI/ADR-RES ovarian, 37.7%.
